According to paper PMC7826789 (International Journal of Molecular Sciences, 2021):

tested on: CDK2; conditions: Compound Concentration (nM):1000
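Also: KINOMEscan scanMAX binding as percent activity remaining versus control; lower means stronger binding.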

| Structure (SMILES) | Percent Control [%] |
| --- | --- |
| NS(=O)(=O)c1ccc(N/N=C2\C(=O)Nc3ccc(C(=O)NCc4ccncc4)cc32)cc1 [GW300657X] | 39 |
| Cl.O=C(Nc1ccc(Oc2ccc3[nH]c(NC(=O)c4ccco4)nc3c2)cc1)Nc1cc(C(F)(F)F)ccc1F [GW683134A] | 96 |
| COc1ccccc1-c1cc(/C=C2\C(=O)Nc3ncc(Br)cc32)cc(Br)c1O [GW442130X] | 89 |
| CN1CCN(C(=O)c2ccc(NC(=O)Nc3ccc(N(C)c4ccnc(Nc5ccc(CS(C)(=O)=O)cc5)n4)cc3)cc2)CC1.Cl [GW830263A] | 87 |
| Cc1cc(O)cc(C)c1/C=C/c1cncc(C(N)=O)c1 [GW435821X] | 100 |
